Measured values reported in PubChem BioAssay (Tox21).
Records with an inconclusive call do not appear. Where a call stands in place of a potency, no number is given. More than one record can exist for a structure, and the calls need not agree. The source made the active and inactive calls. Unless noted, the call rests on the fitted dose curve; in most records, active means well fitted curve in the direction sought with a large enough effect in the repeat runs; inconclusive means weak or mixed curves; inactive means no such curve, though single readings can be large; an effect the other way counts as inactive or inconclusive.

Columns and labels:
[1] = target: Retinoic acid receptor RXR-alpha (Homo sapiens) (UniProt P19793); assay: qHTS assay to identify small molecule agonists of the RXR signaling pathway (AID 1159527; calls by dose curve; further: nearly all actives have a fitted effect of over 35% in size; further: potency means the concentration at half of the fitted maximal effect); details: HEK293T RXRa-UAS-bla, beta-lactamase ratio, 16 h; series mostly up to 76.8 µM
Summary of the method: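 qHTS of the Tox21 10K library in GeneBLAzer RXR-alpha HEK 293T cells carrying a beta-lactamase reporter […]; 16 hr treatment, 9-cis retinoic acid as agonist control, FRET read-out.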

[2] = qHTS assay to identify small molecule agonists of the RXR signaling pathway - cell viability counter screen (AID 1159529); details: RXR-alpha-bla HEK293T viability, CellTiter-Glo, 16 h; series mostly up to 76.8 µM; further: nearly all actives have a fitted effect of over 50% in size; further: potency means the concentration at half of the fitted maximal effect
Summary of the method: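 Cell viability is measured by CellTiter-Glo luminescence, 30 min at room temperature, in wells already read for beta-lactamase. Engineered HEK 293T cells (RXR-alpha-UAS-bla) are dosed 16 hr at 37 C. Tetraoctyl ammonium bromide serves as positive control.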

[3] = qHTS assay to identify small molecule antagonists of the retinoid acid receptor (RAR) signaling pathway - cell viability counter screen (AID 1159551); details: C3RL4 cells viability, ATP luminescence (CellTiter-Glo), 6 h; series mostly up to 92.4 µM; further: nearly all actives have a fitted effect of over 35% in size
Summary of the method: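 Cytotoxicity counter screen in C3RL4 cells: 6 h compound exposure with 1 uM retinol (final), viability from cellular ATP by luminescence.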

[4] = qHTS assay to identify small molecule agonists of the retinoic acid receptor (RAR) signaling pathway (AID 1159553); details: C3RL4 RARE luciferase reporter, agonist, 6 h; series mostly up to 73.3 µM; further: potency means the concentration at half of the fitted maximal effect
Summary of the method: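 Agonist activity was scored in C3RL4 cells bearing a retinoic acid response element luciferase construct. Cells were treated with compounds for 6 hr at 37 C, and luciferase signal was measured as luminescence.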

[5] = qHTS assay to identify small molecule antagonists of the estrogen related receptor (ERR) signaling pathway - cell viability counter screen (AID 1224818); details: ERR reporter cell line viability counter screen; series mostly up to 46.1 µM;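 further: viability measured after 17.5 h of compound exposure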
Summary of the method: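 Cells carrying the ERR pathway reporter were seeded and incubated for 6 hours before compound addition. After a 17.5-hour exposure at 37 C, live-cell protease activity was measured by CellTiter-Fluor fluorescence following 30 minutes of incubation.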

[6] = qHTS assay to identify small molecule antagonists of the estrogen related receptor (ERR) signaling pathway (AID 1224819;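 further: luminescence from an ERR-driven luciferase reporter measured with One-Glo reagent; nearly all actives have a fitted effect of over 50% in size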); details: ERR reporter cell line, luciferase inhibition; series mostly up to 46.1 µM
Summary of the method: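 Compounds dissolved in DMSO were pin-transferred onto ERR cells that had been plated 6 h earlier, and cells were then incubated 18 h at 37 C; signal was luciferase luminescence via One-Glo.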

[7] = qHTS assay to identify small molecule agonists of the estrogen related receptor (ERR) signaling pathway (AID 1224820); details: ERR reporter cell line, luciferase agonist mode; series mostly up to 46.1 µM
Summary of the method: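 ERR reporter cells (NTP line) plated 2,000/well, incubated 6 h at 37 C/5% CO2, then pinned with compounds in DMSO and held 18 h at 37 C. One-Glo added; luminescence read after 30 min at room temperature.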

[8] = qHTS assay to identify small molecule antagonists of the estrogen related receptor signaling pathway with the pleiotropic PPARgamma coactivator (PGC) cell viability counter screen (AID 1224822;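 further: viability read after 17.5 h compound exposure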); details: ERR/PGC reporter cell line viability counter screen; series mostly up to 46.1 µM
Summary of the method: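 Seed PGC/ERR cells (2,000/well); incubate 6 h at 37 C/5% CO2; pin-transfer compounds in DMSO; incubate 17.5 h at 37 C; add CellTiter-Fluor; after 30 min read fluorescence.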

[9] = qHTS assay to identify small molecule antagonists of the retinoic acid receptor (RAR) signaling pathway (AID 1159552; further: nearly all actives have a fitted effect of over 50% in size); details: C3RL4 RARE luciferase reporter, retinol-stimulated, 6 h; series mostly up to 92.4 µM
Summary of the method: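 Quantitative HTS in C3RL4 RARE-luciferase reporter cells. Compounds were added with 1 uM (final) retinol; luminescence was read after 6 hr.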

[10] = test system: estrogen-related receptor alpha (ERRalpha) with PGC-1alpha coactivator, human; assay: qHTS assay to identify small molecule antagonists of the estrogen related receptor signaling pathway with the pleiotropic PPARgamma coactivator (PGC) (AID 1224821; calls by dose curve;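 further: lower luminescence signal means antagonism of PGC/ERR signalling; nearly all actives have a fitted effect of over 50% in size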); details: ERR/PGC reporter cell line, luciferase, antagonist mode; series mostly up to 46.1 µM
Summary of the method: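 Cells engineered for PGC/ERR signalling (line from NTP) were plated 6 h at 37 C/5% CO2, then exposed to DMSO-dissolved compound for 18 h at 37 C. Luciferase activity was read by One-Glo luminescence after 30 min at room temperature.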

Chain of Retinoic acid receptor RXR-alpha (Homo sapiens) (P19793 whole entry, looked up): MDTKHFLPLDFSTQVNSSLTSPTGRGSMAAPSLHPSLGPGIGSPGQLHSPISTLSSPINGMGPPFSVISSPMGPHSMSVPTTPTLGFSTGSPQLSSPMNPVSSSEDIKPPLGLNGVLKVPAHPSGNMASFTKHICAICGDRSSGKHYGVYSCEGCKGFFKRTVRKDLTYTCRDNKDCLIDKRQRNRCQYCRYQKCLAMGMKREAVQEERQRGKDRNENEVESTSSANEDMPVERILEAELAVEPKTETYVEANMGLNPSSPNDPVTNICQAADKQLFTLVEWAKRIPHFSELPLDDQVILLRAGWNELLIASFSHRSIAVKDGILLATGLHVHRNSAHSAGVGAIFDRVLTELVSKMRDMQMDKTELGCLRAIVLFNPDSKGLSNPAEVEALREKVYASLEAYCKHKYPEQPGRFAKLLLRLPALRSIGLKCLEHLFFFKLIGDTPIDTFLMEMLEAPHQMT

CCOP(=S)(OCC)Oc1ccc(Cl)cc1Cl
Potency [1]: inactive
Potency [2]: inactive
Potency [3]: inactive
Potency [4]: inactive

CN(C)C1CCCCC1
Potency [1]: inactive
Potency [2]: inactive
Potency [3]: inactive
Potency [4]: inactive

CCOP(=O)(CN(CCO)CCO)OCC
Potency [1]: inactive
Potency [2]: inactive
Potency [3]: inactive
Potency [4]: inactive

O=C/C=C/c1ccco1
Potency [1]: inactive
Potency [2]: inactive
Potency [3]: inactive
Potency [4]: inactive

CCOC(=O)N(C)N=O
Potency [1]: inactive
Potency [2]: inactive
Potency [3]: inactive
Potency [4]: inactive

N#CC(Br)(Br)C(N)=O
Potency [1]: 1.55 µM (active)
Potency [2]: inactive
Potency [3]: inactive
Potency [4]: inactive

Cc1ccc(S(=O)(=O)N[C@@H](CCCCN)C(=O)CCl)cc1
Potency [1]: inactive
Potency [2]: inactive
Potency [3]: inactive
Potency [4]: inactive
outcome [5]: inactive
outcome [6]: inactive
outcome [7]: inactive
outcome [8]: inactive

C#CCOC(=O)/C=C(C)/C=C/CC(C)CCCC(C)C (centres undefined)
Potency [1]: 49 µM (active)
Potency [2]: inactive
Potency [3]: inactive
Potency [4]: inactive

CCC(CC)(CNC(=O)CCCO)c1cccc(OC)c1
Potency [1]: inactive
Potency [2]: inactive
Potency [3]: inactive
Potency [4]: inactive

CCN(CC)CCOC(=O)C(O)(c1ccccc1)c1ccccc1
Potency [1]: inactive
Potency [2]: inactive
Potency [3]: inactive
Potency [4]: inactive

CCNc1nc(NCC)nc(SC)n1
Potency [1]: inactive
Potency [2]: inactive
Potency [3]: inactive
Potency [4]: inactive

COC(=O)c1ccc(CBr)cc1
Potency [1]: inactive
Potency [3]: inactive
Potency [9]: inactive

CC(=O)CN(CC(C)=O)N=O
Potency [1]: inactive
Potency [2]: inactive
Potency [3]: inactive
Potency [4]: inactive

C[C@H](CN1CCOCC1)C(C(=O)N1CCCC1)(c1ccccc1)c1ccccc1
Potency [1]: inactive
Potency [2]: inactive
Potency [3]: inactive
Potency [4]: inactive

ClC1=C(Cl)C2(Cl)C(CBr)CC1(Cl)C2(Cl)Cl (centres undefined)
Potency [1]: inactive
Potency [2]: inactive
Potency [3]: inactive
Potency [4]: inactive

COc1ccc(C=O)cc1O
Potency [1]: inactive
Potency [3]: inactive
Potency [9]: inactive
Potency [4]: inactive

NC(=O)OCCCc1ccccc1
Potency [1]: inactive
Potency [2]: inactive
Potency [3]: inactive
Potency [4]: inactive

C(COCC1CO1)OCC1CO1 (centres undefined)
Potency [1]: inactive
Potency [3]: inactive

O=C(Cl)CCl
Potency [1]: inactive
Potency [2]: inactive
Potency [3]: inactive
Potency [4]: inactive

CC(C)(N)Cc1ccccc1Cl
Potency [1]: inactive
Potency [2]: inactive
Potency [3]: inactive
Potency [4]: inactive

C[C@H](N)C(=O)c1ccccc1
Potency [1]: inactive
Potency [3]: inactive
Potency [9]: inactive
Potency [4]: inactive

N#CN=C1SCCN1Cc1ccc(Cl)nc1
Potency [1]: 38.9 µM (active)
Potency [3]: inactive
Potency [9]: inactive
Potency [4]: inactive

CN(CCO)CCO
Potency [1]: inactive
Potency [3]: inactive
Potency [9]: inactive
Potency [4]: inactive

CS(=O)(=O)Cl
Potency [1]: inactive
Potency [3]: inactive
Potency [9]: inactive
Potency [4]: inactive

C=CC1(C)OC(=O)N(c2cc(Cl)cc(Cl)c2)C1=O (centres undefined)
Potency [2]: 34.5 µM (active) and inactive
Potency [3]: inactive

O=C(Cl)/C=C/C(=O)Cl
Potency [1]: inactive
Potency [3]: inactive
Potency [9]: inactive
Potency [4]: inactive

CNC(=O)O/N=C(/CSC)C(C)(C)C
Potency [1]: inactive
Potency [3]: inactive
Potency [9]: inactive
Potency [4]: inactive

CCCOC(=O)c1cncn1C(C)c1ccccc1 (centres undefined)
Potency [1]: inactive
Potency [3]: inactive
Potency [9]: inactive
Potency [4]: inactive

CC1=C2[C@H]3OC(=O)[C@@H](C)[C@@H]3CC[C@@]2(C)C=CC1=O
Potency [1]: inactive
Potency [3]: inactive
Potency [4]: inactive

CC[C@@H](CO)NC(=O)[C@@H]1C=C2c3cccc4[nH]cc(c34)C[C@H]2N(C)C1
Potency [1]: inactive
Potency [3]: inactive
Potency [9]: inactive
Potency [4]: inactive
outcome [5]: inactive
outcome [6]: inactive
outcome [7]: inactive
outcome [10]: inactive
outcome [8]: inactive

O=C(CCl)NCO
Potency [1]: inactive
Potency [3]: inactive
Potency [9]: inactive
Potency [4]: inactive

O=C(O)CBr
Potency [1]: inactive
Potency [3]: inactive
Potency [4]: inactive

S=C=S
Potency [1]: inactive
Potency [3]: inactive
Potency [4]: inactive

C=C1C[C@@H]2[C@H](CC[C@]3(C)C(=O)CC[C@@H]23)[C@@]2(C)C=CC(=O)C=C12
Potency [1]: inactive
Potency [3]: inactive
Potency [4]: inactive

CC(C)c1ccc(O)cc1
Potency [1]: inactive
Potency [3]: inactive
Potency [9]: inactive
Potency [4]: inactive

[P]#[In]
Potency [1]: inactive
Potency [3]: inactive
Potency [9]: inactive
Potency [4]: inactive

COC(=O)[C@@H](N)CCCN/C(N)=N/[N+](=O)[O-]
Potency [1]: inactive
Potency [3]: inactive
Potency [9]: inactive
Potency [4]: inactive

CCOC(=O)CC(SP(=S)(OC)OC)C(=O)OCC (centres undefined)
Potency [2]: inactive
Potency [3]: inactive
outcome [5]: inactive

BrCCc1ccccc1
Potency [1]: inactive
Potency [3]: inactive
Potency [9]: inactive
Potency [4]: inactive

[O-][Br+2]([O-])O
Potency [1]: inactive
Potency [3]: inactive
Potency [9]: inactive
Potency [4]: inactive

CCC(C)C(C)(COC(N)=O)COC(N)=O (centres undefined)
Potency [1]: inactive
Potency [3]: inactive
Potency [9]: inactive
Potency [4]: inactive

NNCc1ccccc1
Potency [1]: 22.3 µM (active)
Potency [3]: inactive
Potency [9]: inactive
Potency [4]: 2.48 µM (active)

Cc1ccc(Cl)c(O)c1
Potency [1]: inactive
Potency [3]: inactive
Potency [9]: inactive
Potency [4]: inactive

O=C(Cl)OCc1ccccc1
Potency [1]: inactive
Potency [3]: inactive
Potency [4]: inactive
